Bioassay records: PubChem, National Center for Advancing Translational Sciences (NCATS)
Shown are actives, neighbours in structure and some others; about 8.8% of the full set was active somewhere.
ALDH1A1 inh = qHTS Assay for Inhibitors of Aldehyde Dehydrogenase 1 (ALDH1A1) | Aldehyde dehydrogenase 1A1 (Homo sapiens), P00352 | Purified ALDH1A1, NADH fluorescence, propionaldehyde substrate | Potency, µM (series often up to 75.3 µM), for the others: at the highest dose activity, negative = inhibition, hits mostly inhibitors | 220,000 tested, 7.3% active; active = well fitted inhibition curve with a large enough effect, not every such curve was filed as active; inconclusive = small, poorly fitted or top-dose-only effect, or another doubt; inactive = no such curve, though single readings can be large or run the other way;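 note: plate controls were no enzyme wells and a reference inhibitor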
Target sequence (P00352 whole entry, looked up): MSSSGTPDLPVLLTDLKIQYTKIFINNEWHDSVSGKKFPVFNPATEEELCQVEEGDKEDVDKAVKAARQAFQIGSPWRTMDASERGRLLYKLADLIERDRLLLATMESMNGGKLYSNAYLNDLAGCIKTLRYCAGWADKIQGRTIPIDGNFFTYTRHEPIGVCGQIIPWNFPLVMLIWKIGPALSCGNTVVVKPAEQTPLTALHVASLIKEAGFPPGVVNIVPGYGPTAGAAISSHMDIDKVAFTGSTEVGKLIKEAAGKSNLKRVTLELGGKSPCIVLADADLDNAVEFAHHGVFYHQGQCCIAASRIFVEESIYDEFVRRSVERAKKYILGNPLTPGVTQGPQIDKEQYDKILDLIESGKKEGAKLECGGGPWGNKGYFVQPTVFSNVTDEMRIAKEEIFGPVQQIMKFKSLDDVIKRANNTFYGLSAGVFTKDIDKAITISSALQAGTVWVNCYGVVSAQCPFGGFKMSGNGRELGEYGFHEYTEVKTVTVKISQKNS
LMNA splice mod = qHTS Assay for Modulators of Lamin A Splicing. HeLa LMNA splicing GFP/RFP minigene ratio, 48 h. Potency, µM (highest dose often 46.1 µM), inactives show at the top dose ratio change, negative = inhibition, most hits filed as inhibitors. 200,000 tested, 0.01% active; active = well fitted inhibition curve with a large enough effect in the signal ratio, with a control signal flat, not every such curve was filed as active; inconclusive = small, poorly fitted or top-dose-only effect, or effect the other way, or a change in a side signal; the % refers to the signal ratio; note: % is set by controls: 0 for no effect and ±100 for the full control effect
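Read-out is the ratio of GFP to DsRed2 object intensity, acquired by 488 nm laser-scanning cytometry on HeLa lamin A-EGFP minigene reporter cells. Compound incubation 48 hrs at 37 °C in Opti-MEM with 2% FBS; DMSO 0.5% final.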
HPGD inh = qHTS Assay for Inhibitors of HPGD (15-Hydroxyprostaglandin Dehydrogenase); AID 894, 2007; purified HPGD, NADH fluorescence kinetic, PGE2 substrate; Potency, µM, for the others: top-dose activity change, negative = inhibition, hits mostly inhibitors; 15-hydroxyprostaglandin dehydrogenase [NAD(+)] (Homo sapiens), P15428; 150,000 tested, 4.3% active; active = well fitted inhibition curve with a large enough effect, not every such curve was filed as active; inconclusive = small, poorly fitted or top-dose-only effect, or another doubt; inactive = no such curve, though single readings can be large or run the other way; note: % is set by controls: 0 for no effect and ±100 for the full control effect
Target sequence (P15428 whole entry, looked up): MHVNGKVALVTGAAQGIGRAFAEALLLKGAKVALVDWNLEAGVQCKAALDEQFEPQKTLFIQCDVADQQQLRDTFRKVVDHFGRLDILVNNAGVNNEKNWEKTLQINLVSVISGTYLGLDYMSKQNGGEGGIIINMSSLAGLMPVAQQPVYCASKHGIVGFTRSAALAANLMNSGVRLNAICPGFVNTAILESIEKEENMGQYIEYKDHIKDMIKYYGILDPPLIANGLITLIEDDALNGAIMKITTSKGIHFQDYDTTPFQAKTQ
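20 nM HPGD preincubated 15 min at room temperature with compound in 50 mM Tris-HCl pH 8, 0.01% Tween 20. Started with 1 mM NAD+ and 30 uM prostaglandin E2; NADH fluorescence (360/450 nm) read 5 times over 30-s intervals, last minus first.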
HTT ATP protect = qHTS Multiplex Assay to Identify Dual Action Probes in a Cell Model of Huntington: Cytoprotection (ATP); PC12 HTT-Q103 induced, cytoprotection, ATP luminescence, 40 h; Potency, µM (series often up to 56.4 µM), inactives show cytoprotection (ATP increase), usual class: activators; 230,000 tested, 0.14% active; note: % of control where 0% means no effect; nearly all actives have a fitted effect of over 45% in size
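Quantitative HTS on tebufenozide-induced (100 nM) PC12 cells expressing HTTQ103 exon 1–GFP; compounds tested as a concentration series; survival measured via cellular ATP.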
HttQ103 aggreg = qHTS Multiplex Assay to Identify Dual Action Probes in a Cell Model of Huntington: Aggregate Formation (GFP); AID 1688, 2009; 220,000 tested, 1.1% active; Potency, µM (doses to about 46.1 µM), inactives show top-dose activity change, negative = inhibition, usual class: inhibitors; PC12 HttQ103-GFP aggregates, Acumen cytometry, 40 h; note: % is set by controls: 0 for no effect and ±100 for the full control effect; nearly all actives have a fitted effect of over 60% in size
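Ecdysone-promoter PC12 model expressing HTT exon 1 Q103 fused to GFP, induced by tebufenozide at 100 nM final. Compounds titrated; aggregates sized 1–25 µm scored on a 488 nm laser cytometer.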
* hit, by the source's call; ? = inconclusive; · = not tested or not shown; [ ] = dose if it differs, or a comment. Unless noted, calls come from the whole dose curve; as a rule, active = well fitted curve in the direction sought with a large enough effect; inconclusive = small, poorly fitted or top-dose-only effect, or another doubt; inactive = no such curve, though single readings can be large; an effect the other way counts as inactive or inconclusive. Potency is the fitted concentration of half-maximal effect.

SMILES | ALDH1A1 inh | LMNA splice mod | HPGD inh | HTT ATP protect | HttQ103 aggreg
Cc1cccc(C(=O)O/N=C(\c2ccccc2)c2cccnc2)c1 | 16µM* | -13% | -21% | 4%[10 µM] | 1%
CSc1nc2nc3c(cc2c(=O)n1-c1cccc(C)c1)COC(C)(C)C3 | 3.5µM* | · | · | -5%[10 µM] | -15%[9.22 µM]
S=c1[nH]nc(CSc2nc3ccccc3s2)n1C1CCCCC1 | 3.2µM* | ? | 7.1µM* | -45% | ?
c1ccc2c(c1)nc(NC1CCCCC1)c1nncn12 | 10µM* | -2% | -19% | -20% | -8%
Cc1csc(NC(=O)Cn2nc(C)c([N+](=O)[O-])c2C)n1 | 0% | ? | · | 36%[10 µM] | 6%
O=C(Nc1ccc(S(=O)(=O)NCC2CCCO2)cc1)c1ccccc1 (configuration not stated) | -4% | · | · | -14% | -4%
COc1ccc(C(=O)ON=C2CCN(c3ccc([N+](=O)[O-])cc3)CC2)cc1 | 4µM* | 16% | -13% | -6% | 11%
COc1ccc(C(=O)C2CCN(C(=S)Nc3ccc(F)cc3)CC2)cc1 | -2% | · | · | 2.5µM* | -32%
O=C1C(=C2CCCCC2)SC(=S)N1Cc1ccco1 | 18µM* | -13% | ? | -26% | 13%
Cc1ccc(CCNC(=O)CN(C)S(=O)(=O)c2ccc3c(c2)c(=O)n(C)c(=O)n3C)cc1 | 13µM* | -2% | -15% | -6% | -1%
O=C(NC1CC1)c1ccc(F)cc1Cl | -6% | -14% | 20µM* | -8% | -8%
Cc1cccc2cc(CN(Cc3nnnn3C3CCCCC3)C3CCCC3)c3nnnn3c12 | 3.2µM* | -6% | -2% | -2%[10 µM] | -21%
CCOC(=O)Cn1nnnc1C(CC)N(Cc1cccs1)Cc1cc2cc(C)ccc2[nH]c1=O (configuration not stated) | ? | -6% | ? | 2% | -25%
CCCn1c2ccc(F)cc2c2nnc(NN)nc21 | 4.5µM* | ? | · | -46% | -13%
Cc1cc(Nc2nc(Cl)c(Cl)cc2Cl)n(-c2ccccc2)n1 | 11% | ? | -1% | 9%[1.9 µM] | 15%
COCCCn1c(SCc2ccccc2F)nc2c(sc3ccccc32)c1=O | · | -3%[46 µM] | · | · | ·
NC(=S)NNc1c(F)c(F)c(F)c(F)c1F | 8.9µM* | 15%[46 µM] | · | -5%[10 µM] | 16%
COC(=O)CSC(C)C(=O)Nc1nnc(C(C)C)s1 (configuration not stated) | 2% | 7%[9.22 µM] | · | 3.2µM* | -5%
CCOC(=O)C1(O)Oc2cc(OC)cc(OC)c2C(=O)C1c1ccccc1 (configuration not stated) | ? | -12% | -18% | · | ·
CC12C(=O)N(Cc3ccco3)C(=O)C1C1c3ccccc3C2c2ccccc21 (configuration not stated) | 16µM* | -4% | -21% | -4% | 16%
Cc1ccc(C2C(C#N)=C(N)Oc3cc(C)oc(=O)c32)o1 (configuration not stated) | ? | · | · | -3%[10 µM] | 8%[9.22 µM]
Cc1ccc(-n2ncc(C(=O)NCc3ccco3)c2C2CCN(C(=O)OC(C)(C)C)CC2)c(C)c1 | · | 10%[46 µM] | · | · | ·
O=C(CCN1CCOCC1)c1ccc(Cl)cc1 | 0.089µM* | · | · | 3%[10 µM] | 8%[9.22 µM]
O=C(NC(=S)Nc1ccc(S(=O)(=O)N2CCCCC2)cc1)c1ccccc1 | 9.5µM* | 0% | -16% | -13% | -4%
CCN(CC(=O)Nc1cc(C)nn1-c1nc(C)cc(C)n1)Cc1ccccc1 | 20µM* | -18% | 0% | -19% | -6%[9.22 µM]
SMILES | ALDH1A1 inh | LMNA splice mod | HPGD inh | HTT ATP protect | HttQ103 aggreg
O=C(COC(=O)c1cccnc1Cl)Nc1cc(S(=O)(=O)N2CCCCC2)ccc1Cl | 3% | -5%[46 µM] | · | -29% | 3%
CCN1C(=S)SC(=O)C1=C1C=C(C)N(Cc2ccco2)C(C)=C1 | 2.5µM* | ? | -29% | -39% | ?
CC(C)CN1CC2(CCN(C(=O)c3csnn3)CC2)C1 | 6% | · | -3% | -93% | ·
CCOC(=O)C(=O)/C(C#N)=C/Nc1ccc(F)cc1 | 28µM* | 8% | -20% | 9% | 23%
NC(=O)c1c(NC(=O)C2CCCO2)sc2c1CCCCC2 (configuration not stated) | 20µM* | 3% | ? | 2%[0.074 µM] | -9%
Cc1c(C(=O)Nc2ccccc2Br)oc2ccc(S(=O)(=O)N3CCCCCC3)cc12 | · | -9%[46 µM] | · | · | ·
CCCCc1c(C)nc2ccccc2c1SCCC#N | 7.1µM* | -8% | -26% | -4%[10 µM] | -29%
COc1ccc2c(C)c(C(=O)O)oc2c1 | ? | 16% | -29% | -11% | -4%
Cc1noc(C)c1C(=O)Nc1sc(C)c(-c2ccccc2)c1C#N | 10µM* | ? | -29% | -31%[0.074 µM] | 4%
O=C(CCNc1ccc(Br)cc1)c1cccc([N+](=O)[O-])c1 | 0.63µM* | ? | · | 4% | -3%
O=C1N=C(N2CCOCC2)S/C1=C\c1ccncc1 | · | · | · | 17%[10 µM] | 0%[9.22 µM]
COc1ccc(OCCSc2nc(N)cc(N)n2)cc1 | ? | 3% | 25µM* | -38% | -14%
CCOC(=O)c1nnn(-c2nonc2-n2cccc2)c1CN1CCCCC1 | 6% | 19% | -23% | -20% | 18%
CCC(=O)Nc1sc2c(c1C(=O)N(C)C)CCCCC2 | ? | -5% | 2% | 12%[10 µM] | ?
FC(F)(F)c1cccc(NC(=S)NCc2ccccc2)c1 | 7% | 12% | 28µM* | -61% | -32%
Cc1csc(NC(=O)CSc2nnc(-c3ccoc3C)n2C(C)c2ccccc2)n1 (configuration not stated) | · | · | · | 10%[10 µM] | -17%[9.22 µM]
Cc1ccc(S(=O)(=O)N2CCCOC2CNC(=O)C(=O)NCc2ccncc2)cc1 (configuration not stated) | ? | -3% | 3% | 2%[10 µM] | 2%
N#CCCN1CCN(C2=NC(=O)C(=C3CCCCC3)S2)CC1 | 1.3µM* | ? | ? | 0%[10 µM] | 5%
O=C(Cn1cnc2c(nnn2Cc2ccc(F)cc2)c1=O)NCc1ccc(F)cc1 | 13% | ? | · | -31% | 15%
